Data on 19 compounds can be found in PubChem BioAssay.

Unmarked numbers belong to inactive results. For some assays here: Results with a measured potency or affinity are listed apart. Active and inactive are the calls of the source. Unless noted, how the calls were made is not given here.

A short description of experiment [1]: antimalarial activity against Dd2 strain (AID 2302;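 active means growth inhibition above 50% at the single 2 µM test dose, taken to imply half-maximal potency below 2 µM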;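 further: 0% = DMSO untreated growth and 100% = chloroquine plus artemisinin killed control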). As to conditions: P. falciparum Dd2 in RBCs, LDH growth readout, 72 h; at 2 µM; stronger effect = higher value.
Experiment [2] is described as follows: HepG2 cytotoxicity, primary screen, cytotoxicity control for P. falciparum antimalarial project, cell-based, ATP luminescence (AID 2303;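 active means inhibition above 50%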;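 further: 0% = DMSO wells and 100% = digitonin-killed cells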). As to conditions: HepG2 viability, 24-48 h, at 10 µM, stronger effect = higher value.
Experiment [3] deals with L-lactate dehydrogenase (Plasmodium falciparum (isolate CDC / Honduras)) (UniProt Q27743). As to the kind of experiment: PfLDH activity inhibition – cell lysate, 3D7 strain, counter-screen for P. falciparum growth inhibition project (AID 2304).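 Further: 0% = vehicle and 100% = reference inhibitor.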 The conditions noted are these: P. falciparum 3D7 crude extract, LDH APAD/NBT absorbance; at 2 µM; stronger effect = higher value. A general note: The purpose of a counterscreen is to sort out artefacts and off-target activity.
Chain of L-lactate dehydrogenase (Plasmodium falciparum (isolate CDC / Honduras)) (Q27743 whole entry, looked up): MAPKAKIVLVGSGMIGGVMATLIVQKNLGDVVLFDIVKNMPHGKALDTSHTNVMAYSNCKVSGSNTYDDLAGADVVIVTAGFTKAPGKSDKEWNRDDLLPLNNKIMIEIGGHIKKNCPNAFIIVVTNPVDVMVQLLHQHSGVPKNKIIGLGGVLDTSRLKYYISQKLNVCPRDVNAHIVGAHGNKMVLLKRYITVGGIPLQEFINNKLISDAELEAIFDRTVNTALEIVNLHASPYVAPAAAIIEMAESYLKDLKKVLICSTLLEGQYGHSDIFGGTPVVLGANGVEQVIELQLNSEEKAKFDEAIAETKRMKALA

Experiment [4] can be described thus: inhibition of 3D7 malaria parasite growth – strain 3D7 (AID 2306).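 Further: 0% = DMSO wells and 100% = chloroquine plus artemisinin control wells.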 The conditions noted are these: P. falciparum 3D7 erythrocytic growth, LDH absorbance, 72 h; at 2 µM; stronger effect = higher value.
Experiment [5] deals with Calcium-dependent protein kinase 1 (Plasmodium falciparum (isolate 3D7)) (UniProt P62344). Put plainly: PfCDPK1 kinase inhibitors, biochemical, TCAMS library (AID 1159585; cut-off not given, nearly all actives have IC50 up to about 0.98 µM;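 further: inhibitors leave more ATP so luminescence rises with inhibition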). The conditions noted are these: recombinant PfCDPK1, Kinase-Glo ATP depletion luminescence. For orientation: In Kinase-Glo more light means more ATP remaining.
Chain of Calcium-dependent protein kinase 1 (Plasmodium falciparum (isolate 3D7)) (P62344 whole entry, looked up): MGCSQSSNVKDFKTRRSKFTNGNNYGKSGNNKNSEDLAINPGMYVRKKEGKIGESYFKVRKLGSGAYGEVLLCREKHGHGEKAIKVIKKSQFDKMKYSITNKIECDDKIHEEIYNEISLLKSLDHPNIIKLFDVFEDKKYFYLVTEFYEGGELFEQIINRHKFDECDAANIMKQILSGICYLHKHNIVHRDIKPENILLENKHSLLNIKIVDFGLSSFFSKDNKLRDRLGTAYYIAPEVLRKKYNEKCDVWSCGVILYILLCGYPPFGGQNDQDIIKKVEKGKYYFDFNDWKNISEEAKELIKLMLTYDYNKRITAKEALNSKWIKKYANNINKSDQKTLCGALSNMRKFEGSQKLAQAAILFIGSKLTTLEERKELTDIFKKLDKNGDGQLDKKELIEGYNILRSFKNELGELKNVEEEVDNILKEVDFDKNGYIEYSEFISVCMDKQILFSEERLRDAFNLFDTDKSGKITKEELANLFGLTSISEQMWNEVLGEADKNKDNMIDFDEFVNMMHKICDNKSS
Experiment [6] addresses Plasmodium falciparum protein kinase 6 (PK6, PF3D7_1337100) (UniProt Q8IDW1). Put plainly: PfPK6 kinase inhibitors, biochemical, TCAMS library (AID 1159586). The conditions noted are these: recombinant PfPK6, Kinase-Glo ATP depletion luminescence.
For experiment [7], the target named is Protein kinase 7 (PK7), Plasmodium falciparum 3D7 (PF3D7_0213400) (UniProt Q7YTF7). Put plainly: inhibition of Plasmodium PK7 catalytic activity – biochemical, TCAMS antimalarial set, Kinase-Glo luminescence (AID 1159587). As to conditions: recombinant PfPK7, Kinase-Glo ATP depletion luminescence.
Chain of Protein kinase 7 (PK7), Plasmodium falciparum 3D7 (PF3D7_0213400) (Q7YTF7 1-343): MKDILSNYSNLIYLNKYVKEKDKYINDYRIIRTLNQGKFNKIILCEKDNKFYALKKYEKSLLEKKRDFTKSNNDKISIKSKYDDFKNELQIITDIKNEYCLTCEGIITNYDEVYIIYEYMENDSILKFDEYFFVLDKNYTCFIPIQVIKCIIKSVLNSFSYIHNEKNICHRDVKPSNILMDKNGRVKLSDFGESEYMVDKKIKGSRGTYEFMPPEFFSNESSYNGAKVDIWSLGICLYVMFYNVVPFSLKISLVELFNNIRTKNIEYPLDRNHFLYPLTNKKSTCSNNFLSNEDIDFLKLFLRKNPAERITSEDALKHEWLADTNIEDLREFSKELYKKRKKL
For experiment [8], the target named is Calcium-dependent protein kinase 4 (Plasmodium falciparum (isolate 3D7)) (UniProt Q8IBS5). As to the kind of experiment: PfCDPK4 kinase inhibitors, biochemical, TCAMS library (AID 1159588; cut-off not given, nearly all actives have IC50 up to about 0.91 µM). The conditions noted are these: recombinant PfCDPK4, Kinase-Glo ATP depletion luminescence.
Chain of Calcium-dependent protein kinase 4 (Plasmodium falciparum (isolate 3D7)) (Q8IBS5 whole entry, looked up): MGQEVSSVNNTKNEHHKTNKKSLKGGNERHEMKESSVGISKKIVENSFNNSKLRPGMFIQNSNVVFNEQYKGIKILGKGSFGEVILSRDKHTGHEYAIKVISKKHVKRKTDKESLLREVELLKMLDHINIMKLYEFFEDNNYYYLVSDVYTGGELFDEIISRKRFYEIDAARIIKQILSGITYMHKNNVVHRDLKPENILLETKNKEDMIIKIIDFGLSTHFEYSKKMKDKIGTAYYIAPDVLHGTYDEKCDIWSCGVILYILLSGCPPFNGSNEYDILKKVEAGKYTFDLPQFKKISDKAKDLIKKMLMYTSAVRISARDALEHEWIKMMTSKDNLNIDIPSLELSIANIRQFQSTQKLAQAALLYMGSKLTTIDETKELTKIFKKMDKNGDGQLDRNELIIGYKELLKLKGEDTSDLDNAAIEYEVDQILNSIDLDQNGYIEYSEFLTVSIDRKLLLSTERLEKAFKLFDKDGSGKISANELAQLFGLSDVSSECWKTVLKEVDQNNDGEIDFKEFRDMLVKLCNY

Chain of Plasmodium falciparum protein kinase 6 (PK6, PF3D7_1337100) (Q8IDW1 1-305): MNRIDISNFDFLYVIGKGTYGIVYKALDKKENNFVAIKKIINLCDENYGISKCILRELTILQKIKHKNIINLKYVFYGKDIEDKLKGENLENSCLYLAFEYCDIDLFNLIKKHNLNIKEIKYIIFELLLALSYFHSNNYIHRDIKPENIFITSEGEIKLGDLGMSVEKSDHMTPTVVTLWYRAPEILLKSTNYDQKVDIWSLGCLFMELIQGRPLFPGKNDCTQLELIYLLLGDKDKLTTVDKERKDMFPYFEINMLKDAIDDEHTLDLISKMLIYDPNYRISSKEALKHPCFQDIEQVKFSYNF

Turning to `Nc1ncc(-c2ccc(NC(=O)Nc3cc(C(F)(F)F)ccc3F)cc2)c(N)n1`, the growth inhibition is 21% in experiment [1] and 99% (active) in experiment [4]. Besides, the inhibition (as a rule, the relative decrease from the control value, in per cent) in experiment [2] was 96% (active); in experiment [3], -5%. The result in experiment [5], in experiment [6], in experiment [7] and in experiment [8] was inactive.

In the case of `N#Cc1ccc(-c2ccc(C(=O)NCCCCN3CCC(n4cnc5ccccc54)CC3)cc2)cc1`, the growth inhibition in experiment [1] is 2%; in experiment [4] it was 94% (active). The inhibition was 15% in experiment [2] and -3% in experiment [3]. In addition, the outcome in experiment [5], in experiment [6], in experiment [7] and in experiment [8] was inactive.

As for `O=C(Nc1cccc(-c2nn3ccccc3c2-c2ccnc(Nc3cccc(C(F)(F)F)c3)n2)c1)c1c(F)cccc1F`, the growth inhibition in experiment [1] is 91% (active); in experiment [4] it was 97% (active). The inhibition in experiment [2] is 43%; in experiment [3], -2%. The outcome in experiment [5], in experiment [6], in experiment [7] and in experiment [8] was inactive.

Take `CCSc1ccccc1CON1C(N)=NC(N)=NC1(C)C`: the growth inhibition in experiment [1] was 10%; in experiment [4], 96% (active). The inhibition is 62% (active) in experiment [2] and -3% in experiment [3]. Also, the outcome in experiment [5], in experiment [6], in experiment [7] and in experiment [8] was inactive.

Take `COc1cc2c(cc1S(=O)(=O)c1ccc(COc3ccc(C(F)(F)F)cc3)cc1)CNCC2`: the growth inhibition in experiment [1] is 89% (active); in experiment [4] it was 103% (active). The values for the inhibition in experiment [2] and in experiment [3] were 32% and 5%, respectively. Further, the result in experiment [5], in experiment [6], in experiment [7] and in experiment [8] was inactive.

For `CCCC(CC)n1ccc2c3c(N)nc(N)nc3ccc21` (configuration not stated), the growth inhibition in experiment [1] was 97% (active); in experiment [4], 94% (active). In addition, the inhibition in experiment [2] was 67% (active); in experiment [3], 0%. The outcome in experiment [5], in experiment [6], in experiment [7] and in experiment [8] was inactive.

Consider `COc1ccc(Cn2c(Nc3cccc(C(F)(F)F)c3)nc3cc(C(=O)NC(C)C)cnc32)cc1Cl`, for which the growth inhibition in experiment [1] is 81% (active); in experiment [4] it was 85% (active). For the same compound, the inhibition in experiment [2] was -6%; in experiment [3], 1%. The result in experiment [5], in experiment [6], in experiment [7] and in experiment [8] was inactive.

As for `CCOC(=O)c1[nH]c2cc(Cl)cc(Cl)c2c1/C=C/C(=O)Nc1ccc(-c2cnc(NC(C)=O)[nH]2)cc1`, the figures for the growth inhibition in experiment [1] and in experiment [4] were 65% (active) and 100% (active), respectively. Moreover, the inhibition in experiment [2] was 45%; in experiment [3], -3%. The outcome in experiment [5], in experiment [6], in experiment [7] and in experiment [8] was inactive.

With `COc1ccc2ncc(F)c(CCN3CC[C@@H](CNCc4cc5c(cn4)OCS5)C3)c2n1`, the growth inhibition in experiment [1] was 29%; in experiment [4], 98% (active). The inhibition in experiment [2] was 3%; in experiment [3], 0%. The outcome in experiment [5], in experiment [6], in experiment [7] and in experiment [8] was inactive.

In the case of `COc1csc2cc(Br)ccc12`, the results for the growth inhibition in experiment [1] and in experiment [4] were -5% and 101% (active), respectively. Further, the figures for the inhibition in experiment [2] and in experiment [3] were 6% and -3%, respectively. Further, the outcome in experiment [5], in experiment [6], in experiment [7] and in experiment [8] was inactive.

For the compound `COc1ccc(-c2cccc(NC(=O)c3cccc(C#N)c3)c2)cc1CN1CCCC1`, the figures for the growth inhibition in experiment [1] and in experiment [4] were 32% and 98% (active), respectively. For the same compound, the results for the inhibition in experiment [2] and in experiment [3] were 28% and -4%, respectively. The result in experiment [5], in experiment [6], in experiment [7] and in experiment [8] was inactive.

As for `O=C(Nc1ccc(OC2CCN(Cc3ccsc3)C2)c(Cl)c1)c1cccs1` (configuration not stated), the growth inhibition in experiment [1] was 87% (active); in experiment [4], 91% (active). For the same compound, the inhibition was -1% in experiment [2] and -5% in experiment [3]. The outcome in experiment [5], in experiment [6], in experiment [7] and in experiment [8] was inactive.

With `CCOc1ccc(C(=O)Nc2cc(Br)c3c(c2)CNCC3)cc1Cl`, the growth inhibition in experiment [1] is 8%; in experiment [4], 92% (active). The inhibition in experiment [2] was 13%; in experiment [3], 5%. The outcome in experiment [5], in experiment [6], in experiment [7] and in experiment [8] was inactive.

Take `CS(=O)(=O)c1ccc(CNCc2ccc(-c3cccc(-c4nc5ccc(F)cc5[nH]4)c3)cc2)cc1`: the growth inhibition is 74% (active) in experiment [1] and 102% (active) in experiment [4]. For the same compound, the inhibition in experiment [2] is 33%; in experiment [3], -5%. Further, the outcome in experiment [5], in experiment [6], in experiment [7] and in experiment [8] was inactive.

Regarding `O=C(Nc1ccc(OC(F)(F)F)cc1)NC1CCN(c2ccnc3ccccc23)C1` (configuration not stated), the figures for the growth inhibition in experiment [1] and in experiment [4] were 89% (active) and 101% (active), respectively. For the same compound, the results for the inhibition in experiment [2] and in experiment [3] were 25% and 1%, respectively. Moreover, the result in experiment [5], in experiment [6], in experiment [7] and in experiment [8] was inactive.

As to `COc1ccc(CNC2CCN(C)CC2)cc1-c1ccc(S(=O)(=O)NC2CCC2)c(F)c1`, the growth inhibition in experiment [1] was 97% (active); in experiment [4] it was 101% (active). Besides, the inhibition in experiment [2] is 96% (active); in experiment [3], 7%. The outcome in experiment [5], in experiment [6], in experiment [7] and in experiment [8] was inactive.

Take `CC(C)(C)NS(=O)(=O)c1cc(C(=O)N2CCC(CCN3CCC(O)(c4cccc(C(F)(F)F)c4)CC3)(c3cccc(F)c3)CC2)c(Cl)cc1F`: the growth inhibition in experiment [1] is 55% (active); in experiment [4], 88% (active). Moreover, the inhibition in experiment [2] is 15%; in experiment [3], -6%. The outcome in experiment [5], in experiment [6], in experiment [7] and in experiment [8] was inactive.

As to `CC(C)OC(=O)c1ccc(NC(=O)N[C@@H](Cc2ccc(O)cc2)C(=O)NC2C[C@H]3CC[C@@H](C2)N3Cc2ccccc2)cc1` (some centres not stated), the figures for the growth inhibition in experiment [1] and in experiment [4] were 19% and 92% (active), respectively. In addition, the values for the inhibition in experiment [2] and in experiment [3] were 0% and -5%, respectively. Also, the outcome in experiment [5], in experiment [6], in experiment [7] and in experiment [8] was inactive.

For `Cc1ccc(F)c(OCC2CCN(c3ncc(C(=O)NC4CC4)cc3Cl)CC2)c1`, the growth inhibition in experiment [1] was 95% (active); in experiment [4], 96% (active). For the same compound, the inhibition in experiment [2] is 9%; in experiment [3], -3%. Further, the result in experiment [5], in experiment [6], in experiment [7] and in experiment [8] was inactive.
